Drawing on PubChem BioAssay (Tox21), this text covers Potency and outcome for 13 compounds.

The structures appear in SMILES notation. Unmarked numbers belong to inactive results. Records with an inconclusive call do not appear. Active and inactive are the calls of the source. Unless noted, calls come from the whole dose curve; as a rule, active = well fitted curve in the direction sought with a large enough effect in the repeat runs; inconclusive = weak or mixed curves; inactive = no such curve, though single readings can be large; an effect the other way counts as inactive or inconclusive.

A short description of assay [1]: qHTS assay for small molecule agonists of the p53 signaling pathway (AID 651631; calls by dose curve; note: nearly all actives have a fitted effect of over 15% in size; note: potency is the fitted concentration of half-maximal effect). The gist of the method:
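Beta-lactamase reporter activity under p53 response elements was quantified in HCT-116 cells by FRET fluorescence, following 16 h incubation with test compounds at 37 °C and 2 h substrate development at room temperature.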
(In qHTS, concentration-response curves come from the screen itself.)

A short description of assay [2]: qHTS assay for small molecules that induce genotoxicity in human embryonic kidney cells expressing luciferase-tagged ATAD5 (AID 651632). Note: nearly all actives have a fitted effect of over 15% in size. The gist of the method:
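Increased luciferase signal from ATAD5-tagged reporter cells indicates DNA-damage-driven ATAD5 induction. HEK293T cells are treated for 16 hr at 37C before detection with Amplite.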

Assay [3] in a line: qHTS assay for small molecules that induce genotoxicity in human embryonic kidney cells expressing luciferase-tagged ATAD5 - cell viability (AID 651634; calls by dose curve; note: nearly all actives have a fitted effect of over 25% in size). The gist of the method: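 Cytotoxicity counterscreen in HEK293T cells bearing an ATAD5-luciferase reporter: live-cell protease activity measured by CellTiter-Fluor fluorescence after 15.5 hr compound exposure.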
A short description of assay [4]: qHTS assay for small molecule disruptors of the mitochondrial membrane potential - cell viability (AID 720634; calls by dose curve;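 note: human HepG2 liver cancer cells; nearly all actives have a fitted effect of over 20% in size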). The gist of the method: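 After overnight attachment at 37 C, HepG2 cells received compound or DMSO vehicle for 1 hr. Viability is then taken from ATP-driven luminescence following a 30 min room-temperature CellTiter-Glo step.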
Assay [5] can be described thus: qHTS assay to test for compound auto fluorescence at 590 nm (red) in HepG2 cells (AID 720674). The gist of the method: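 Fluorescence at 590 nm emission following 540 nm excitation was recorded from HepG2 wells one hour after compound transfer, with DMSO-only wells as vehicle and Rose Bengal sodium equivalency as the scale.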
A short description of assay [6]: qHTS assay to test for compound auto fluorescence at 535 nm (green) in HepG2 cells (AID 720675).
Assay [7] in a line: qHTS assay to test for compound auto fluorescence at 460 nm (blue) in HEK293 cells (AID 720678). The procedure, abridged: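 HEK293 cells (2,000 per well, medium with 10% dialyzed FBS) attached for 4-5 hr at 37C, then received compound and stood overnight at 37C, 5% CO2. Blue fluorescence was read at Ex/Em 405/460 nm and expressed relative to triamterene.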
Assay [8] is described as follows: qHTS assay to test for compound auto fluorescence at 590 nm (red) in HEK293 cells (AID 720679). The gist of the method:
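HEK293 cells (2,000/well, medium with 10% dialyzed FBS) attached for 4-5 hr at 37C, received 23 nL compound and were incubated overnight at 37C, 5% CO2. Red fluorescence was then read at 540/590nm Ex/Em, referenced to Rose Bengal sodium.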

The nature of assay [9]: qHTS assay to test for compound auto fluorescence at 535 nm (green) in HEK293 cells (AID 720680).
Assay [10] in a line: qHTS assay to test for compound auto fluorescence at 460 nm (blue) in HEK293 cell free culture (AID 720681). The gist of the method: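 Compounds were added to cell-free DMEM with 10% FBS and fluorescence read directly. The blue channel used 405 nm excitation and 460 nm emission, with triamterene as the reference fluorophore.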
The nature of assay [11]: qHTS assay to test for compound auto fluorescence at 535 nm (green) in HEK293 cell free culture (AID 720682). The procedure, abridged:
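Each library compound, or DMSO control, is added by pintool to medium alone, comprising DMEM and 10% FBS. Emission at 535 nm following 485 nm excitation is quantified against fluorescein.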

Assay [12] can be described thus: qHTS assay to test for compound auto fluorescence at 590 nm (red) in HEK293 cell free culture (AID 720683). The procedure, abridged:
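Cell-free wells of DMEM with 10% FBS received compound, and intrinsic fluorescence was read at excitation/emission 540/590 nm. Values expressed as equivalence to Rose Bengal sodium.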

A short description of assay [13]: qHTS assay to test for compound auto fluorescence at 590 nm (red) in HepG2 cell free culture (AID 720684). The gist of the method:
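Compounds are added to culture medium (MEM, 10% FBS) lacking cells, then fluorescence is read at excitation 540 nm, emission 590 nm, with Rose Bengal sodium as the equivalency standard.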

Assay [14] can be described thus: qHTS assay to test for compound auto fluorescence at 535 nm (green) in HepG2 cell free culture (AID 720686).
Assay [15] can be described thus: qHTS assay to test for compound auto fluorescence at 460 nm (blue) in HepG2 cells (AID 720687). The gist of the method:
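HepG2 cells in MEM with 10% FBS, attached overnight at 37 C, were exposed to compound or DMSO for 1 hr at 37 C, 5% CO2. Blue fluorescence was read at 405/460 nm, with triamterene as reference fluorophore.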

Assay [16] concerns the target Glucocorticoid receptor (Homo sapiens) (UniProt P04150). The experiment in a line: qHTS assay to identify small molecule agonists of the glucocorticoid receptor (GR) signaling pathway (AID 720691; active = well fitted activation curve with a large enough effect in the signal ratio in the repeat runs, not every such curve was filed as active; the % refers to the signal ratio). Particulars: GR-bla HeLa, beta-lactamase reporter ratio, 18 h; activation: at 62.4 µM (top of the series) unless noted. The procedure, abridged:
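Agonist mode in a HeLa line carrying a GRE-controlled beta-lactamase reporter. Compounds act for 18 h at 37 C before a 2 h room-temperature FRET substrate step and fluorescence reading.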

Assay [17] is described as follows: qHTS assay for small molecule disruptors of the mitochondrial membrane potential (AID 720635). Note: potency is the fitted concentration of half-maximal effect. The procedure, abridged:
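HepG2 cells exposed to compound 1 hr at 37C, then Mito-MPS dye 30 min. Ratio read of aggregate (540/590 nm) versus monomer (490/535 nm) fluorescence.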

A short description of assay [18]: qHTS assay to test for compound auto fluorescence at 460 nm (blue) in HepG2 cell free culture (AID 720685). The gist of the method:
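Compound (23 nL) or DMSO pinned into cell-free MEM with 10% FBS; blue fluorescence read at 405/460 nm excitation/emission, expressed as auto-fluorescence equivalency to triamterene.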

Assay [19] concerns the target Glucocorticoid receptor (Homo sapiens) (UniProt P04150). In words: qHTS assay to identify small molecule antagonists of the glucocorticoid receptor (GR) signaling pathway (AID 720692; active = well fitted inhibition curve with a large enough effect in the signal ratio in the repeat runs, not every such curve was filed as active; the % refers to the signal ratio). The gist of the method: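 Cells plated, rested 4 h at 37 C/5% CO2; compounds in DMSO pin-transferred; dexamethasone added to 5 nM final; 18 h at 37 C; B/G FRET substrate added, 2 h room temperature; fluorescence measured.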

Assay [20] in a line: qHTS assay for small molecule agonists of the p53 signaling pathway - cell viability (AID 651633; calls by dose curve;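 note: p53RE-bla HCT reporter cells with a stable beta-lactamase p53 reporter; nearly all actives have a fitted effect of over 30% in size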). The gist of the method:
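p53RE-bla cells were treated with compound for 16 hours at 37 C. Cytotoxicity was then measured as CellTiter-Glo luminescence after 30 min at room temperature.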

Glucocorticoid receptor (Homo sapiens), sequence (P04150 whole entry, looked up): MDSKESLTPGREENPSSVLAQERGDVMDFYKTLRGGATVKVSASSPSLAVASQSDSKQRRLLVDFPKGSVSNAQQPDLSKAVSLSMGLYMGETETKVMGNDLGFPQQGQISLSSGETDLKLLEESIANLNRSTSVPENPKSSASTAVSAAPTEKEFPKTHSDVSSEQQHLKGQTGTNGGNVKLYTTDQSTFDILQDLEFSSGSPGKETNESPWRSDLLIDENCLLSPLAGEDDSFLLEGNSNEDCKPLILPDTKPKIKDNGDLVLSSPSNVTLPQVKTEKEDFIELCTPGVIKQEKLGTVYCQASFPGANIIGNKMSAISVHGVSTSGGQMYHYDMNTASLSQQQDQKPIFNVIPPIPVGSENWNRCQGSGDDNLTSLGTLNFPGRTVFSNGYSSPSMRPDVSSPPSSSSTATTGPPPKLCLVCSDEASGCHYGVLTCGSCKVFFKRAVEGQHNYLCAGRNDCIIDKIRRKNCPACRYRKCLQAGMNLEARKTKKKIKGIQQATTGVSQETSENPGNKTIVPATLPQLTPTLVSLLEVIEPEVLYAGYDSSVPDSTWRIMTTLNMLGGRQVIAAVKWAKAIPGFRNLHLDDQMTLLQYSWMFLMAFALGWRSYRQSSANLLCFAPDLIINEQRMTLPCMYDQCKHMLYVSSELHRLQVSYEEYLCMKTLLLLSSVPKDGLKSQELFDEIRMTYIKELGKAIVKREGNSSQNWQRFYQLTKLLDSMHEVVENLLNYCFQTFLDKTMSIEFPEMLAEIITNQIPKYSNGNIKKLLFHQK

Turning to `C=CC1CC2C=CC1C2` (centres undefined), the Potency entry in assay [1], in [2], in assay [3], in assay [4], in assay [5] and in assay [6] was “inactive” throughout. Besides, the Potency result in assay [8], in assay [12], in [13], in assay [14] and in assay [16] was “inactive” each time. Further, the result in [7], in [9], in [10], in assay [11] and in [15] was inactive.

Turning to `Nc1ccc(S(=O)(=O)Nc2ccccc2)cc1`, the Potency result in [1], in assay [2], in assay [3], in assay [4], in assay [17] and in [5] was “inactive” each time. Further, the Potency entry in assay [6], in assay [8], in [12], in assay [13], in assay [14] and in assay [16] was “inactive” throughout. In addition, in assay [19], the Potency result was “inactive”. Besides, the compound was classed as inactive in assay [7], in assay [9], in assay [10], in assay [11], in assay [18] and in assay [15].

Consider `CCCCCCCN`, for which the Potency result in [1], in assay [2], in [3], in assay [4], in assay [5] and in [6] was “inactive” throughout. The Potency result in [8], in assay [12], in [13], in assay [14] and in assay [16] was “inactive” each time. For the same compound, the result in assay [7], in assay [9], in [10], in [11] and in assay [15] was inactive.

Consider `CC1=CC=C(C(C)C)CC1`, for which the Potency result in assay [1], in assay [2], in [20], in [3], in assay [6] and in [8] was “inactive” throughout. The Potency result in assay [13] and in assay [14] was “inactive” throughout. Also, the call in assay [7], in assay [9], in assay [10], in [11], in [18] and in assay [15] was inactive.

As to `CCOc1ccc(N)c([N+](=O)[O-])c1`, the Potency entry in assay [1], in [2], in assay [20], in [4], in assay [17] and in assay [5] was “inactive” in each case. The Potency result in assay [6], in assay [8], in assay [12], in assay [13] and in [14] was “inactive” throughout. The call in [7], in assay [9], in assay [10], in [11], in assay [18] and in [15] was inactive.

Turning to `CCCCc1ncc(/C=C(\Cc2cccs2)C(=O)O)n1Cc1ccc(C(=O)O)cc1`, the Potency entry in [1], in [2], in [20], in assay [3], in assay [5] and in assay [6] was “inactive” each time. In addition, the Potency entry in assay [8], in assay [12], in [13], in assay [14] and in assay [16] was “inactive” in each case. Further, the outcome in [7], in assay [9], in assay [10], in [11] and in assay [15] was inactive.

On to `C[C@H]1C[C@H]2[C@@H]3CCC4=CC(=O)C=C[C@]4(C)[C@@]3(Cl)[C@@H](O)C[C@]2(C)[C@@]1(O)C(=O)CO`, for which the Potency entry in [1], in assay [2], in assay [3], in [4], in assay [17] and in [5] was “inactive” in each case. The Potency entry in [6], in assay [8], in assay [12] and in [13] was “inactive” throughout. Also, the outcome in assay [7], in [9], in assay [10], in assay [11], in [18] and in [15] was inactive.

For the compound `ClCCOCCOCCCl`, the Potency result in assay [1], in assay [2], in assay [20], in assay [3], in [5] and in [6] was “inactive” each time. Further, the Potency result in assay [8], in [12], in assay [13] and in [14] was “inactive” in each case. Besides, the result in [7], in [9], in assay [10], in [11], in assay [18] and in [15] was inactive.

`CC(=O)OC[C@H]1O[C@@H](n2ncc(=O)[nH]c2=O)[C@H](OC(C)=O)[C@@H]1OC(C)=O`: the Potency in assay [1] is 1.88 µM (active). The Potency result in assay [2], in [3], in assay [4], in [17], in assay [5] and in [6] was “inactive” throughout. For the same compound, the Potency entry in assay [12], in assay [13] and in [14] was “inactive” each time. For the same compound, the call in assay [7], in assay [9], in [10], in [11], in [18] and in assay [15] was inactive.

Consider `NCC(=O)O`, for which the Potency result in assay [1], in [2], in assay [3], in assay [4], in [17] and in [5] was “inactive” each time. Besides, the Potency entry in [6], in [8], in assay [13], in assay [14], in [16] and in [19] was “inactive” throughout. The outcome in [7], in assay [9], in [10], in assay [11], in assay [18] and in assay [15] was inactive.

For `c1ccc(C(O[C@H]2CCCN(CCc3ccc4c(c3)OCO4)C2)c2ccccc2)cc1`, the Potency entry in [1], in [2], in assay [3], in assay [4], in assay [5] and in [6] was “inactive” in each case. In addition, the Potency entry in [8], in [12], in assay [13], in assay [14] and in assay [16] was “inactive” in each case. Moreover, the call in assay [7], in [9], in assay [10], in assay [11], in assay [18] and in assay [15] was inactive.

`COC(=O)C1=C(C)NC(COC(N)=O)=C(C(=O)OC(C)C)C1c1cccc(Cl)c1Cl` (centres undefined): the values for the Potency in [1] and in assay [17] were 16.8 µM (active) and 26.6 µM (active), respectively. Moreover, the Potency result in assay [2], in [20], in assay [3], in assay [5], in assay [6] and in assay [12] was “inactive” in each case. The Potency result in assay [13] is “inactive”. Further, the call in [9] and in [11] was inactive.

As for `COC(=O)c1ccc(I)cc1S(=O)(=O)NC(=O)Nc1nc(C)nc(OC)n1`, the Potency result in assay [1], in assay [2], in [3], in [4], in assay [5] and in assay [6] was “inactive” in each case. The Potency result in assay [8], in [12], in assay [13], in assay [14] and in [16] was “inactive” each time. The compound was classed as inactive in [7], in assay [9], in assay [10], in assay [11], in [18] and in assay [15].
